Source: the supplement of paper PMC12636033
± gives the standard deviation of the averaged measurements. Over roughly 33,000 sequences, “E-score (rank enrichment, -0.5 to 0.5)” has its median near -0.0043; the highest 2% begin near 0.24. The sample holds the highest values, similar sequences and a random draw of the others, so the mix is not that of the screen.

These sequences were tested on 2Sp-muMax20 (muMax20 with two 2,6-bis(methyl)pyridine Cys staples) (assay: PBM 8-mer E-score (E-score (rank enrichment, -0.5 to 0.5)); higher = stronger preferential binding).
Method: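 Protein binding microarray (universal PBM chip covering all 10-mers in fixed probe flanks) with chemically synthesized human Max(13-93) bHLH-LZ analogs (not full-length Max) bearing noncanonical residues (hArg, Tha, Aib, Nle at 65) and aromatic Cys staples. Read-out per 8-mer (and its reverse complement): E-score (rank-based enrichment, -0.5 to 0.5) and Z-score of median probe intensity.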

Row | Sequence | PBM 8-mer E-score
1 | CACGCGAG | 0.26 ± 0.025
2 | GCTAGCTA | -0.00454 ± 0.02
3 | GACCGACA | -0.18 ± 0.052
4 | TCGGTTAA | -0.144 ± 0.038
5 | AAGCGGCA | -0.0432 ± 0.047
6 | AAAATGAG | 0.267 ± 0.012
7 | CTGATCAA | -0.0225 ± 0.021
8 | ACGCGCGC | 0.206 ± 0.0084
9 | ACTCTCTA | 0.158 ± 0.0044
10 | GTATCAAA | 0.167 ± 0.037
11 | ATGCAATA | 0.246 ± 0.0094
12 | ATTATATC | 0.243 ± 0.051
13 | GCATGTGA | 0.183 ± 0.082
14 | AATACGCA | 0.286 ± 0.0084
15 | AGTAGGAG | -0.0281 ± 0.053
16 | ACCCCATG | 0.297 ± 0.047
17 | AGGGCGGA | -0.101 ± 0.0044
18 | CATGTACC | -0.115 ± 0.026
19 | CTTGACGA | 0.00312 ± 0.0077
20 | GCCCCTCA | 0.0361 ± 0.077
21 | AGCATGAC | 0.243 ± 0.051
22 | GATGTGAA | 0.177 ± 0.043
23 | GCCAAACC | -0.0278 ± 0.14
24 | AGTTGCAG | 0.122 ± 0.058
25 | AACGCGCA | 0.0173 ± 0.051

Row | Sequence | PBM 8-mer E-score
26 | ATAATTCG | 0.221 ± 0.06
27 | ACTCGGGC | -0.209 ± 0.095
28 | GATTAAGA | -0.00249 ± 0.0063
29 | ATATGTGA | 0.311 ± 0.022
30 | AACGGCCT | 0.275 ± 0.0083
31 | AACCCCGA | 0.0376 ± 0.019
32 | ACTATAAT | 0.1911 ± 0.00057
33 | CGCATGCA | 0.161 ± 0.026
34 | CTAATCTA | 0.0847 ± 0.035
35 | GCCCGCCC | 0.16 ± 0.039
36 | ATACCATC | 0.237 ± 0.021
37 | AATTGGGT | 0.2483 ± 0.0021
38 | ACATATCG | 0.115 ± 0.042
39 | CTCCTGCA | -0.0859 ± 0.085
40 | CTCGCGAC | 0.0452 ± 0.004
41 | GGAGGGAA | -0.0234 ± 0.062
42 | ATACCAGG | -0.136 ± 0.023
43 | CACTATAC | 0.25 ± 0.013
44 | AAATGATT | -0.0058 ± 0.064
45 | AGGTAGAG | -0.122 ± 0.024
46 | AACGCTCG | 0.0415 ± 0.059
47 | GAAGGAGA | 0.246 ± 0.023
48 | GTATGATA | 0.342 ± 0.008
49 | TAAATGCA | 0.238 ± 0.1
50 | ATCAAACA | 0.26 ± 0.0065

Row | Sequence | PBM 8-mer E-score
51 | CGCTATAG | 0.0363 ± 0.071
52 | CTAGAATA | 0.108 ± 0.076
53 | TACCAACA | 0.163 ± 0.027
54 | AGATGTGC | 0.0607 ± 0.028
55 | TTACGTAA | 0.2354 ± 0.0003
56 | AACCATTA | 0.293 ± 0.0072
57 | CATGTTGA | 0.244 ± 0.023
58 | TCGTCCAA | -0.0225 ± 0.01
59 | ATTATACC | 0.238 ± 0.031
60 | CAGTCTCA | -0.0913 ± 0.013
61 | ACATTATG | 0.147 ± 0.1
62 | ATAAGTTA | 0.236 ± 0.025
63 | ACTGCCGC | -0.11 ± 0.0048
64 | AAAATAGC | -0.0165 ± 0.011
65 | AGTACACG | 0.0271 ± 0.052
66 | CCTTGACG | -0.0891 ± 0.0072
67 | AGTTAACA | 0.145 ± 0.13
68 | ATACGTAT | 0.339 ± 0.022
69 | GCTTAGCA | 0.039 ± 0.11
70 | AATCTGAT | 0.057 ± 0.016
71 | ACCCAGCA | -0.107 ± 0.015
72 | ACATACAC | 0.0759 ± 0.032
73 | ATATTTAC | 0.159 ± 0.032
74 | ACGCGCGG | 0.156 ± 0.098
75 | CAAAGGGA | -0.103 ± 0.053

Row | Sequence | PBM 8-mer E-score
76 | AGATTGGC | -0.253 ± 0.0034
77 | GGCTTACC | -0.108 ± 0.026
78 | ATTAGGTA | 0.0384 ± 0.028
79 | AGTAGAAT | 0.286 ± 0.011
80 | CGGATCAA | -0.188 ± 0.075
81 | CCGGCCGG | -0.229 ± 0.081
82 | ACGCATAG | -0.0802 ± 0.035
83 | ATATTAGC | 0.166 ± 0.0073
84 | GGTGATTA | 0.0438 ± 0.06
85 | CCTCGCGC | -0.0606 ± 0.077
86 | ATTATGCC | 0.128 ± 0.012
87 | AATGATAA | 0.0232 ± 0.082
88 | GGTGCGAA | 0.0856 ± 0.053
89 | GCAATTGA | 0.0718 ± 0.079
90 | ACCCCAAC | 0.2 ± 0.075
91 | ACGTCCAT | -0.0323 ± 0.032
92 | CAGATGTC | -0.0701 ± 0.0093
93 | ATGTATAA | 0.277 ± 0.046
94 | CATATTGG | 0.251 ± 0.0054
95 | TCGAGAAA | 0.0513 ± 0.046
96 | CTGCAACC | -0.145 ± 0.031
97 | GAGTGCGC | -0.0296 ± 0.0031
98 | ACAACGGA | -0.0195 ± 0.029
99 | GCCGCAGA | -0.0428 ± 0.041
100 | AGTTTAAA | 0.181 ± 0.021

Row | Sequence | PBM 8-mer E-score
101 | ATACATAA | 0.0924 ± 0.008
102 | TCCAGTAA | 0.071 ± 0.076
103 | ATAACACA | 0.253 ± 0.075
104 | AACTATTC | -0.0563 ± 0.067
105 | GTAAGTTA | 0.0283 ± 0.0067
106 | GCATTACC | -0.136 ± 0.01
107 | ACTTCCGG | -0.229 ± 0.1
108 | CCCAATTC | 0.246 ± 0.083
109 | GCAACGGC | -0.147 ± 0.018
110 | CTTCTTTC | -0.118 ± 0.046
111 | TCGGAAGA | -0.155 ± 0.038
112 | AAAAGGCG | 0.0426 ± 0.024
113 | CCACAGCA | 0.0663 ± 0.031
114 | ATAAAACA | 0.244 ± 0.067
115 | CTGGGTGA | -0.0861 ± 0.036
116 | ACCGCCCC | 0.132 ± 0.0083
117 | AATTAATA | 0.285 ± 0.03
118 | ACATAATA | 0.262 ± 0.075
119 | CGCCGATC | -0.128 ± 0.13
120 | ATACCATG | 0.102 ± 0.057
121 | ATAGCATC | 0.118 ± 0.015
122 | ATTTTTAG | -0.0464 ± 0.14
123 | CGTCGGCA | -0.197 ± 0.056
124 | CCGTTACA | 0.0269 ± 0.097
125 | AATTATGC | 0.202 ± 0.025

Row | Sequence | PBM 8-mer E-score
126 | AATAATAG | 0.137 ± 0.084
127 | ACCCCCAA | -0.142 ± 0.059
128 | ATTACTAC | 0.256 ± 0.011
129 | GAACGGTA | -0.0592 ± 0.0044
130 | GGTTGGCA | -0.0827 ± 0.032
131 | CGCTCCGC | -0.154 ± 0.17
132 | AGATGTAT | 0.167 ± 0.023
133 | TGTTCCAA | -0.0197 ± 0.029
134 | GCTTACGA | 0.0276 ± 0.057
135 | GATGCCCC | -0.0212 ± 0.099
136 | AAAGTATT | 0.223 ± 0.0032
137 | CGGGTACC | -0.168 ± 0.059
138 | GGATGACA | -0.0339 ± 0.094
139 | GCTAACAA | -0.0747 ± 0.062
140 | AATTATTG | 0.196 ± 0.015
141 | CTATGAGC | -0.0207 ± 0.088
142 | AATATCAC | 0.189 ± 0.038
143 | AAGCTTAA | -0.0812 ± 0.033
144 | CTGTCTAC | -0.085 ± 0.0076
145 | TGTTTAAA | 0.278 ± 0.015
146 | CTCACGTC | -0.00269 ± 0.06
147 | GTAGAGAA | -0.00059 ± 0.14
148 | CCAAAGGA | -0.134 ± 0.0027
149 | GTGTTAAC | -0.0129 ± 0.032
150 | TGTTTTAA | 0.0917 ± 0.0018

Row | Sequence | PBM 8-mer E-score
151 | AACTAGCT | -0.0509 ± 0.098
152 | CATATTAC | 0.0498 ± 0.065
153 | ACCTCCCC | 0.0632 ± 0.019
154 | AGGAATGA | 0.0595 ± 0.018
155 | ATACCGCA | 0.013 ± 0.035
156 | ATAATCAT | 0.27 ± 0.013
157 | ACGTGCCT | 0.257 ± 0.045
158 | CAAGTGTG | 0.119 ± 0.073
159 | AGAGTCGC | 0.0183 ± 0.052
160 | ACTTTATG | 0.281 ± 0.065
161 | GATCTTCC | -0.219 ± 0.038
162 | CTAACCAA | -0.0414 ± 0.074
163 | ACAAGTCA | 0.0779 ± 0.031
164 | CCCGTCCC | -0.0481 ± 0.028
165 | CCGTGTTA | 0.0643 ± 0.04
166 | ATATTTAA | 0.334 ± 0.019
167 | ACACGTAG | -0.0191 ± 0.055
168 | ATGTAAAT | 0.159 ± 0.029
169 | CGCTTTAG | 0.0627 ± 0.011
170 | ATCTGACA | -0.0699 ± 0.061
171 | AAACGGCT | -0.108 ± 0.055
172 | AATCATGA | 0.124 ± 0.13
